The values that follow come from PubChem BioAssay (NCATS).

Results filed as inconclusive are left out. A call without a number means that no potency is given here. Activity calls are given as the source filed them. Calls come from the whole dose curve; as a rule, active = well fitted inhibition curve with a large enough effect; inconclusive = small, poorly fitted or top-dose-only effect; inactive = flat fitted curve, though single readings scatter.

In the assay the target is Calcium and integrin-binding protein 1 (Homo sapiens) (UniProt Q99828). The experiment in a line: Primary qHTS for Identification of Calcium Integrin Binding Protein 1 (CIB1) Competitor (AID 1508620). Note: top concentration of the series differs between compounds. Conditions: CIB1-GST / FITC-alphaIIb peptide fluorescence polarization; series mostly up to 114 µM. In a few lines: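 Fluorescence polarization competition: GST-tagged CIB1 (1 uM final) preincubated with compound 15 min at room temperature, then FITC-labelled alphaIIb peptide (100 nM final) added. After 15 min at room temperature, polarization read at Ex 480/Em 540.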
Calcium and integrin-binding protein 1 (Homo sapiens), sequence (Q99828 whole entry, looked up): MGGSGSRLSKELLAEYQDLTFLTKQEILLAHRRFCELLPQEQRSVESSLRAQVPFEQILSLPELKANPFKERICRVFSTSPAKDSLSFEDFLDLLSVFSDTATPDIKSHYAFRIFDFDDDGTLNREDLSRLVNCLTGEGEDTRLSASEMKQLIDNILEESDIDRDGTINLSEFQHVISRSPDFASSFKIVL
`O=C(NC1CCCc2c1cnn2-c1ccc(F)cc1F)c1ccccn1` (configuration not stated): the Potency entry was “inactive”.

Regarding `Cc1ccc(NS(=O)(=O)c2ccc3c(c2)C(Cl)(Cl)C(=O)N3)cc1C`, the Potency entry was “inactive”.

On to `Cc1c(C(=O)O)[nH]c2c1C(=O)CCC2`, for which the Potency result was “inactive”.

For the compound `CCOc1ccc(C(C)CNC(=O)c2cc3sccc3n2Cc2ccccc2)cc1OCC` (configuration not stated), the Potency entry was “inactive”.

Take `O=C(Nc1nnc(-c2ccncc2)s1)Nc1ccc(Cl)cc1Cl`: the Potency result was “inactive”.

With `CCOc1ccc(CCNC(=O)C2CCCCC2)cc1OCC`, the Potency entry is “inactive”.

In the case of `O=C(OC/C=C/CSc1nnc(-c2cccc3ccccc23)o1)c1ccc(F)cc1`, the Potency entry was “inactive”.

Consider `CC(C)(C)N[S+](=O)([O-])c1cccc(-c2nnc(SCc3ccc(C(=O)O)cc3)n2-c2ccc(F)cc2)c1`, for which the Potency result was “inactive”.

Consider `Cc1ccccc1S(=O)(=O)N1CCN(S(=O)(=O)c2ccc3c(c2)OCCO3)CC1`, for which the Potency entry was “inactive”.

`COc1ccc(NS(=O)(=O)c2ccccc2C(=O)O)cc1`: the Potency entry was “inactive”.

Regarding `Cc1cc(NCc2ccc(-c3cccnc3)cc2)nc(-c2ccccc2C(C)C)n1`, the Potency entry is “inactive”.

With `O=C(CNC(=O)c1ccccc1)N[C@@H](C(=O)Nc1cc(C(F)(F)F)ccc1Cl)c1ccccc1`, the Potency result is “inactive”.

Turning to `Clc1ccccc1-c1ccc2ncnc(NCc3ccc4c(c3)OCO4)c2c1`, the Potency result is “inactive”.

For the compound `Cc1ccc(S(=O)(=O)Nc2ccc(C)cc2C(=O)Nc2nc(-c3ccccc3)cs2)cc1`, the Potency result is “inactive”.

Turning to `Cc1nnc(-c2cnn(C)c2N)n1CCc1ccccc1`, the Potency result is “inactive”.

As to `O=C(Nc1ccc(F)c(C(F)(F)F)c1)Nc1nc(-c2ccncc2)cs1`, the Potency entry is “inactive”.

Take `FC(F)(F)c1cccc(-c2ccc(CNc3nc(-c4ccccc4C(F)(F)F)nc4ccccc34)cc2)c1`: the Potency result is “inactive”.
